Screening results: PubChem BioAssay, National Center for Advancing Translational Sciences (NCATS)
12-LOX inh: ALOX12 (human) lipoxygenase inhibition; P18054; purified 12hLO, xylenol orange hydroperoxide absorbance; Potency, µM (series often up to 108 µM), most hits filed as inhibitors; 1.1% of 580,000 active
Target sequence (P18054 whole entry, looked up): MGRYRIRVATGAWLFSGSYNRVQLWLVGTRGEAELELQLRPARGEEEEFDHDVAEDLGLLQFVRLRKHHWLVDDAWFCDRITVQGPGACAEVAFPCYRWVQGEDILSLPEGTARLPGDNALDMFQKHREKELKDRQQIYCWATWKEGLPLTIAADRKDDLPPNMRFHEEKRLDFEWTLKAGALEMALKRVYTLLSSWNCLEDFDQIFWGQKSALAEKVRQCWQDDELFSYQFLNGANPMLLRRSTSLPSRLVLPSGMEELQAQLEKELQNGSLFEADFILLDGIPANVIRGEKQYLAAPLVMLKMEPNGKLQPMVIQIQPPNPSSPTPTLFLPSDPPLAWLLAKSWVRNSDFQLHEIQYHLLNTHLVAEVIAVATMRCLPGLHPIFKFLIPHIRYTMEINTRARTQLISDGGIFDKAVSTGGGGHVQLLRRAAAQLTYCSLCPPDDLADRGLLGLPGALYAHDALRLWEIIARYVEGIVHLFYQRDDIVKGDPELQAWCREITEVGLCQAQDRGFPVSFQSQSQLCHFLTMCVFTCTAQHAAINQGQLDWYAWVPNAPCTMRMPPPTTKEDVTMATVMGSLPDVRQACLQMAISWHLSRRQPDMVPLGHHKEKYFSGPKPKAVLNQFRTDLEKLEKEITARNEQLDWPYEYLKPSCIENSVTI
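Purified human 12hLO (150 nM final) in 25 mM Hepes, 0.01% Triton X-100, pH 7.0 was preincubated 15 min at room temperature with compound. Then 40 uM arachidonic acid was added, 30 min. Hydroperoxide was read by Fe-XO absorbance ratio 573/405 nm.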
DT40 TDP1 no CPT: qHTS for Inhibitors of human tyrosyl-DNA phosphodiesterase 1 (TDP1): qHTS in cells in absence of CPT; 15% of 420,000 active; Potency, µM (titrated, usually from 46.2 µM), most hits filed as inhibitors; DT40 Tdp1-/- hTDP1 cells, no CPT, ATP luminescence, 48 h; AID 686978, 2013; also: nearly all actives have a fitted effect of over 55% in size
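Luminescent ATP content (CellTiter-Glo) served as the growth readout. Knockout chicken DT40 cells expressing human TDP1 were exposed to compounds without camptothecin for a minimum 48 hr at 37 °C.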
TDP1 cell CPT: growth inhibition of DT40 Tdp1-/-;hTDP1 cells with camptothecin (screen for TDP1 inhibitors) | chicken DT40 Tdp1-/-;hTDP1 cells + 20 nM CPT, ATP luminescence, 48 h | Potency, µM (titrated, usually from 46.2 µM), most hits filed as inhibitors | 12% of 420,000 active | AID 686979; also: nearly all actives have a fitted effect of over 55% in size
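Chicken DT40 Tdp1-/- cells stably complemented with human TDP1 were seeded at 400 cells/well in medium containing 20 nM camptothecin, exposed to pin-transferred compounds, and grown at 37 °C for at least 48 hr. Viability was read as ATP luminescence.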
HT1080 IDH1KD tx: toxicity to HT-1080 IDH1 knockdown cells (counter line). HT-1080 IDH1 knockdown viability, ATP luminescence, 48 h. Potency, µM (top dose mostly 46.1 µM), most hits filed as cytotoxic. 2% of 360,000 active
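After a 2 h attachment period, IDH1KD HT-1080 cells took pin-transferred compound for 48 h at 37 °C; ATP-based luminescence after 10 min room-temperature reagent incubation reported viability.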
IL-1B inflam inh: inhibitors of inflammasome signaling (IL-1 beta secretion); THP-1 LPS/ATP IL-1B secretion, AlphaLISA, 16 h; active compounds read low; activity change, % at 57.5 µM; 4.7% of 360,000 active; AID 743279; in the data active = activity change below about -50%; inconclusive = mostly about -30% to -49%
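Secreted IL-1B measured by AlphaLISA bead assay after 16 h compound exposure of THP-1 cells; compounds (final up to 57.5 uM) added 1 h before LPS (250 ng/mL) and ATP (1.25 mM) stimulation; lower signal means less secretion.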
HT1080-NT tox: kills 2HG-producing HT-1080-NT fibrosarcoma cells | HT-1080-NT fibrosarcoma viability, CellTiter-Glo ATP luminescence, 48 h | Potency, µM (top dose mostly 46.1 µM), hits mostly cytotoxic | 1.6% of 360,000 active;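 also: NT is the 2HG producing partner of a matched IDH1 knockdown line; nearly all actives have a fitted effect of over 55% in size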
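Read-out is CellTiter-Glo luminescence after 10 minutes at room temperature, following 48 hours' compound treatment of HT-1080-NT cells (750 cells/well, RPMI, 5% FBS, 37 degrees C).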
Each line names hits and unclear results; the compound was inactive in the other large screens; ! = not confirmed by another sample. The entries come from a sample that favours hits as a whole. Unless noted, calls follow the shape of the dose curve; as a rule, active = well fitted curve in the direction sought with a large enough effect; inconclusive = small, poorly fitted or top-dose-only effect, or another doubt; inactive = no such curve, though single readings can be large; an effect the other way counts as inactive or inconclusive.

Cc1ccccc1OCC(=O)NNC(=O)Nc1ccc(Cl)cc1	DT40 TDP1 no CPT 4.6µM, TDP1 cell CPT 5.8µM, HT1080 IDH1KD tx 4.6µM, HT1080-NT tox 6.5µM
CN(C)c1ccc(/C=N/NC(=O)c2ccc(N(C)C)cc2)cc1	none (no result: DT40 TDP1 no CPT, TDP1 cell CPT, HT1080 IDH1KD tx, IL-1B inflam inh, HT1080-NT tox)
CCOc1cc(N2CCOCC2)c(OCC)cc1NC(=O)CSc1ncccc1C(=O)O	12-LOX inh 11.2µM, DT40 TDP1 no CPT 6.51µM, TDP1 cell CPT inconclusive
C=CCC1(CO)CCCN(C(=O)CCN(C)S(C)(=O)=O)C1 (configuration not stated)	none (no result: DT40 TDP1 no CPT, TDP1 cell CPT, HT1080 IDH1KD tx, IL-1B inflam inh, HT1080-NT tox)
CN1CCCCCCN(C(=O)c2ccccn2)[C@H]2CCC[C@H]2C1=O	none (no result: DT40 TDP1 no CPT, TDP1 cell CPT, HT1080 IDH1KD tx, IL-1B inflam inh, HT1080-NT tox)
Cc1ccc(S(=O)(=O)CC(=O)N2CCN(c3nc4c(F)cccc4s3)CC2)cc1	DT40 TDP1 no CPT 18µM, TDP1 cell CPT 21µM (no result: HT1080 IDH1KD tx, IL-1B inflam inh, HT1080-NT tox)
CC1Oc2ccc(NC(=O)c3ccc(F)cc3F)cc2CN(Cc2ccccc2Cl)C1=O (configuration not stated)	none (no result: DT40 TDP1 no CPT, TDP1 cell CPT, HT1080 IDH1KD tx, IL-1B inflam inh, HT1080-NT tox)
O=C(c1ccncc1)c1ccc(NC(=O)c2cccs2)cc1	none
Cc1cc(C)cc(Nc2cc(-c3ccccc3)nc(C)n2)c1	DT40 TDP1 no CPT 8.2µM, TDP1 cell CPT 9.2µM (no result: HT1080 IDH1KD tx, IL-1B inflam inh, HT1080-NT tox)
CCc1cc(-c2n[nH]c(C)c2-c2ccccc2Cl)c(O)cc1OC	12-LOX inh 39.8µM, TDP1 cell CPT inconclusive, HT1080 IDH1KD tx inconclusive
COc1cccc(-c2noc(COc3ccc(C(C)(C)C)cc3)n2)c1	none (no result: HT1080 IDH1KD tx, IL-1B inflam inh, HT1080-NT tox)
Cc1cc(/C=N\NC(=O)c2cccs2)c(C)n1-c1ccc2ncccc2c1	DT40 TDP1 no CPT 10.3µM, TDP1 cell CPT 13µM
COc1cc2nc(N(CCN(C)C)C(=O)c3ccc(S(=O)(=O)N(C)CC4CCCO4)cc3)sc2cc1OC (configuration not stated)	none
CCOc1cc(N2CCOCC2)c(OCC)cc1NC(=O)c1ccc(C)cc1	DT40 TDP1 no CPT 9.2µM, TDP1 cell CPT inconclusive
COc1cccc(SCc2noc(C(=O)NCCC(C)C)c2C(=O)NCCC(C)C)c1	DT40 TDP1 no CPT 14.6µM, TDP1 cell CPT 18.4µM, HT1080-NT tox inconclusive
C[C@H]1CCC(=O)N([C@H](CN=[N+]=[N-])Cc2ccccc2)CC1	DT40 TDP1 no CPT inconclusive
CCNc1ncc2ncc(=O)n(Cc3ccc(F)cc3)c2n1	12-LOX inh inconclusive, DT40 TDP1 no CPT inconclusive, TDP1 cell CPT 18µM (no result: HT1080 IDH1KD tx, IL-1B inflam inh, HT1080-NT tox)
COc1ccc(-c2[nH]ncc2CN(C)CCc2c(C)n[nH]c2C)c(F)c1	none
Cc1ccc(C)c(NC(=S)N(Cc2ccc(Cl)cc2)Cc2ccc(C(=O)O)cc2)c1	12-LOX inh 45µM
CN(Cc1cccc(C(F)(F)F)c1)C(=O)c1cccc(Cl)c1	none (no result: DT40 TDP1 no CPT, TDP1 cell CPT, HT1080 IDH1KD tx, IL-1B inflam inh, HT1080-NT tox)
O=C(Nc1ccc(C(F)(F)F)cc1)C1(c2cccs2)CCOCC1	12-LOX inh inconclusive, DT40 TDP1 no CPT 23µM, TDP1 cell CPT inconclusive (no result: HT1080 IDH1KD tx, IL-1B inflam inh, HT1080-NT tox)
COCCc1noc([C@@H]2CN(C3CCCCC3)C[C@H]2CO)n1	none (no result: DT40 TDP1 no CPT, TDP1 cell CPT, HT1080 IDH1KD tx, IL-1B inflam inh, HT1080-NT tox)
Cc1ccc(CC(=O)N(C)CC(=O)Nc2ccccc2C(F)(F)F)cc1	none (no result: DT40 TDP1 no CPT, TDP1 cell CPT, HT1080 IDH1KD tx, IL-1B inflam inh, HT1080-NT tox)
COc1ccc(CCN2C(=O)CSC2=S)cc1OC	12-LOX inh inconclusive, DT40 TDP1 no CPT 2.6µM, TDP1 cell CPT 2.9µM, HT1080 IDH1KD tx 23µM, IL-1B inflam inh -73, HT1080-NT tox inconclusive
COc1ccccc1CCC(=O)N[C@@H]1CN(c2ncccn2)C[C@H]1CN(C)C	none (no result: DT40 TDP1 no CPT, TDP1 cell CPT, HT1080 IDH1KD tx, IL-1B inflam inh, HT1080-NT tox)
CC(C)CCN(C)[C@H]1C[C@H]2c3[nH]c4ccccc4c3CCN2C[C@H]1[C@H](C)O	none (no result: DT40 TDP1 no CPT, TDP1 cell CPT, HT1080 IDH1KD tx, IL-1B inflam inh, HT1080-NT tox)
O=C(Nc1cccc(Cl)c1)c1cc(-c2ccc3c(c2)OCO3)on1	DT40 TDP1 no CPT inconclusive (no result: HT1080 IDH1KD tx, IL-1B inflam inh, HT1080-NT tox)
COc1ccccc1C(=O)NCC(c1ccco1)N1CCc2ccccc21 (configuration not stated)	12-LOX inh inconclusive, DT40 TDP1 no CPT 23µM, TDP1 cell CPT 15µM
N#Cc1ccc(NC2CC(c3cc(N4CCC(O)C4)ncn3)C2)nc1 (configuration not stated)	none (no result: DT40 TDP1 no CPT, TDP1 cell CPT, HT1080 IDH1KD tx, IL-1B inflam inh, HT1080-NT tox)
